Data on eight compounds can be found in PubChem BioAssay (NCI).

Experiment in all cases: NCI-60 one-dose screen, 48 h (100 = growth as untreated, 0 = no growth, -100 = all killed)
Settings in all cases: 10 µM unless noted

In assay [1] the test system is SR leukemia.
The subject of assay [2] is RPMI-8226 leukemia.
Assay [3] relates to OVCAR-8 ovarian.
Assay [4] has as its system OVCAR-5 ovarian.
For assay [5], the system named is OVCAR-4 ovarian.
Assay [6] has as its system SK-OV-3 ovarian.
In assay [7] the test system is OVCAR-3 ovarian.
Assay [8] deals with HS 578T breast.
In assay [9] the test system is NCI/ADR-RES ovarian.
Assay [10] deals with T-47D breast.
In assay [11] the test system is BT-549 breast.
Assay [12] has as its system MDA-MB-435 melanoma.
Assay [13] relates to SW-620 colon.
The test system of assay [14] is MCF7 breast.
Assay [15] deals with HCT-116 colon.
In assay [16] the test system is HCC-2998 colon.
For assay [17], the system named is KM12 colon.
Assay [18] relates to IGROV1 ovarian.

Molecules are shown by their SMILES. This is part of a sample that, as a whole, favours compounds with a hit. Of some 83,000 tested, about 20% had one in any assay.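 Single-dose data. Exposure time 48 hours. Values below 10 considered active.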 Values without a mark were called inactive. Activity calls are given as the source filed them.

For the compound `C=C(c1ccc(C(=O)O)cn1)c1cc2c(cc1C)C(C)(C)CCC2(C)C`, the growth in assay [1] was 82.7%; in [2], 66.5%; in [3], 83.7%; in [4], 121%; in assay [5], 85.2%; in assay [6], 75.5%. Further, the growth in assay [7] is 87.6%; in [8], 69.5%; in assay [9] it was 83.6%; in assay [10] it was 81.5%; in [11], 86.4%; in assay [12], 92.6%. The growth in [13] is 117%; in assay [14], 65.6%; in assay [15] it was 82.3%; in assay [16] it was 126%; in assay [17], 86.1%.
On to `COc1ccc2c(O)c(/C=C3\N=Nc4ccccc43)oc2c1C[C@H]1CCNC[C@H]1F`, for which the growth is -23.4% (active) in assay [1]; 60.4% in assay [2]; 61% in [3]; 35.4% in assay [4]; 57.6% in assay [5]; 69% in assay [6]. For the same compound, the growth in [7] was 66.4%; in assay [8] it was 54.7%; in assay [9] it was 82.4%; in assay [10], 83.3%; in [11], 71.2%; in [12], 35.4%. The growth in assay [13] is 15.6%; in assay [14], 12.1%; in assay [15], 26.7%; in assay [16] it was 49.7%; in [17] it was 2.5% (active).
As for `COc1cccc(/C=C/C(=O)c2cc3c(N)c(C(=O)Nc4ccccc4C)sc3nc2C)c1`, the growth in assay [1] was 10.8%; in [2], -20.8% (active); in assay [3] it was -33.9% (active); in [4] it was 87.2%; in [5] it was 70.9%; in assay [6], 104%. Also, the growth in [7] is 3.31% (active); in [8], 13.9%; in [9], 10.1%; in assay [10] it was 56.2%; in assay [11], 37.8%; in assay [12], -26.3% (active). Moreover, the growth was 1.68% (active) in assay [13]; 7.39% (active) in assay [14]; 41.8% in assay [15]; 35.1% in assay [16]; 27.4% in [17].
As for `C/C(=N\Nc1nc(C)cs1)c1cc2ccccc2o1`, the growth in assay [1] was 109%; in assay [2], 88.5%; in assay [3] it was 93.3%; in assay [4] it was 103%; in assay [5], 94.2%; in assay [6], 105%. Moreover, the growth in assay [7] is 94.1%; in assay [8], 88.8%; in [9], 102%; in assay [10] it was 21.4%; in assay [11], 99.3%; in assay [12], 105%. The growth in [13] is 100%; in assay [14], 74.2%; in assay [15], 79.3%; in assay [16], 112%; in assay [17], 95.5%.
In the case of `Clc1ccc(-c2cn3ccsc3n2)c(Cl)c1Cl`, the growth in assay [1] was 49.9%; in assay [2] it was 67.5%; in [3], 95.7%; in [4], 88.5%; in assay [5], 74.1%; in assay [6], 118%. The growth in assay [18] was 77.2%; in [7], 93.3%; in assay [8], 84.3%; in [9], 99.6%; in [11], 86.3%; in [12] it was 96.6%. For the same compound, the growth in assay [13] was 96.8%; in [14], 0.866% (active); in assay [15] it was 91.7%; in assay [17] it was 98.1%.
In the case of `COc1cc(/C=C2\C(=O)N(c3c(Cl)cccc3Cl)c3ccccc32)cc(OC)c1OCCCCCCn1c2ccccc2c(=O)c2ccccc21`, the growth in assay [1] is 85.7%; in [2], 102%; in assay [3], 98.3%; in [4] it was 88.6%; in [5] it was 95.5%; in assay [6], 110%. Besides, the growth in assay [7] was 104%; in assay [8] it was 113%; in [9], 109%; in assay [10], 89.6%; in assay [11], 94.4%; in [12], 103%. The growth was 106% in assay [13]; 92% in assay [14]; 95.9% in assay [15]; 112% in assay [16]; 103% in assay [17].
`N#CCC1=NC(c2cccs2)=Nc2ccccc2S1`: the growth in [1] is 91.5%; in assay [2] it was 65.7%; in assay [3] it was 95.9%; in assay [5], 93.8%; in assay [6], 76.4%; in assay [18], 86.4%. The growth in assay [7] was 95.3%; in assay [8], 96.2%; in [9], 98%; in [10] it was 69.7%; in [11], 86.6%; in [12], 105%. The growth was 96.8% in [14], 80.8% in [15], 92.5% in assay [16] and 94.9% in [17].
`CN1CCN(c2ccc(NC(=O)c3cncnc3Nc3ccc4c(ccn4Cc4cccc(F)c4)c3)cc2)CC1`: the growth in assay [1] was 10.9%; in assay [2] it was 46.1%; in assay [3], 34.9%; in assay [5] it was 66.2%; in [6] it was 97.4%; in assay [18] it was 77.1%. The growth in assay [7] was 80.8%; in assay [8], 68.3%; in assay [9] it was 75.8%; in [10], 48.8%; in assay [11], 85.6%; in [12] it was -79.7% (active). For the same compound, the growth in assay [13] is 5.18% (active); in assay [14] it was 12.8%; in assay [15], 13.1%; in assay [16] it was 61.6%; in assay [17] it was 46.7%.
